Reference: PubChem BioAssay (EPA / NIEHS)
Results filed as inconclusive are left out. Calls of active or inactive are those of the source. How the source made its calls: active means hit-call score of the fitted dose curve at least 0.9, where 1 is the maximum; inconclusive means response in the unintended direction; inactive means score below 0.9.

Target: Oxysterols receptor LXR-alpha (Homo sapiens) (UniProt Q13133)
Assay: ATG_LXRa_TRANS: Attagene TRANS-FACTORIAL HepG2 Assay for human Liver X Receptor alpha (LXRa) (AID 2282980)
Conditions: HepG2 Attagene TRANS reporter, LXRa transactivation
Method: ATG_TRANS is a cell-based, multiplexed-readout assay that uses HepG2, a human liver cell line, with measurements taken at 24 hours after chemical dosing in a 24-well plate.ATG_LXRa_TRANS is one of 30 assay component(s) measured or calculated from the ATG_TRANS assay. It is designed to make measurements of mRNA induction, a form of inducible reporter, as detected with fluorescence intensity signals by Reverse transcription polymerase chain reaction (RT-PCR) and Capillary electrophoresis technology.Data from the assay component ATG_LXRa_TRANS was analyzed into 1 assay endpoint. This assay endpoint, ATG_LXRa_TRANS, was analyzed in the positive analysis fitting direction relative to DMSO as the negative control and baseline of activity. Using a type of inducible reporter, measures of mRNA for gain-of-signal activity can be used to understand the reporter gene at the transcription factor-level as they relate to the gene NR1H3. Furthermore, this assay endpoint can be referred to as a primary readout, because this assay has produced multiple assay endpoints where this one serves a reporter gene function. To generalize the intended target to other relatable targets, this assay endpoint is annotated to the nuclear receptor intended target family, where the subfamily is non-steroidal.
Human liver HepG2 cells are transiently transfected with multiple reporter transcription units (MRTUs) in 6-well plates using FuGene 6 reagent (Roche; 3 ml FuGene/1 mg DNA). The MRTU constructs are regulated by a cis-regulating element (promoter). […] A major difference between the CIS and TRANS system is that in CIS activities of endogenous TFs are measured, whereas the TRANS assay evaluates changes in activities of exogenous, chimeric NR-Gal4 proteins. […] At the end of 24 hour incubation, total RNA was isolated using TriZol reagent (Invitrogen). The isolated RNA is then reverse-transcribed using oligo(dT) primer and Mo-MLV reverse transcriptase (Invitrogen) with DNAse I (Ambion) treatment for 30 min. The one-tenth of the produced cDNA was amplified by PCR using Taq DNA polymerase (Invitrogen) and two reporter sequence-specific primers. The PCR products were fluorescently labeled by primer extension with 6-arboxyfluorescein (6-FAM) 5'-labeled reporter sequence-specific primer (2 min at 95 C, 20 s at 68 C and 10 min at 72 C) and these products were digested with 5U of HpaI (New England Biolabs) for 2h at 37 C. The fragments were purified using Qiaquick PCR columns (Qiagen), analyzed on an ABI 3130xL genetic analyzer (Applied Biosystems) with peak positions identified by using a set of X-rhodamine (ROX)-labeled MapMarker1000 molecular weight standards (BioVentures). The raw capillary electrophoresis data was processed using Attagraph software (Attagene).

Oxysterols receptor LXR-alpha (Homo sapiens), sequence (Q13133 whole entry, looked up): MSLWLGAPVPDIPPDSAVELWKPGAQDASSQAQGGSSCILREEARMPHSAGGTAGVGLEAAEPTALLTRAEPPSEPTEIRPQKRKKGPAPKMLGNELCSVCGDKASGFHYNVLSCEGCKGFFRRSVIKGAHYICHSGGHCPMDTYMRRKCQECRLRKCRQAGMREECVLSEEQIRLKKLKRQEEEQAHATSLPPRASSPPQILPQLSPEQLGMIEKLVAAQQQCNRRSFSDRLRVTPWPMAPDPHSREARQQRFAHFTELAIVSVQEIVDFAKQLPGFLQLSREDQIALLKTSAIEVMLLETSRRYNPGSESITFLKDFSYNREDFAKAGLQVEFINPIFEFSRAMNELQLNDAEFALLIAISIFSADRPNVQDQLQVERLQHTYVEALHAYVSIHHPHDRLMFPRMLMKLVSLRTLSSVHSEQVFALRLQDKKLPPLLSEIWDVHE

SMILES | outcome
C/C(=N\NC(=O)Nc1cc(F)cc(F)c1)c1ncccc1C(=O)O | inactive
O=C(O)C(F)(OC(F)(F)C(F)(F)C(F)(F)F)C(F)(F)F (stereo not given) | inactive
O=c1ssc(Cl)c1Cl | inactive
COC(=O)C(F)(F)C(F)(F)OC(F)(C(F)(F)F)C(F)(F)OC(F)=C(F)F (stereo not given) | inactive
O=C(O)C(F)(F)C(F)(F)C(=O)O | inactive
CC(C)CBr | inactive
COP(=O)(CCC(=O)NCO)OC | inactive
Cc1ccc(C(=O)Cl)cc1 | inactive
CCCCC(CC)COC(=O)c1c(Br)c(Br)c(Br)c(Br)c1C(=O)OCC(CC)CCCC (stereo not given) | inactive
CC(C)(C)c1ccc(O)cc1 | inactive
CCCCN(CCCC)N=O | inactive
c1ccc2c(c1)Nc1ccccc1S2 | inactive
CCOP(=S)(OCC)SCS(=O)(=O)CC | inactive
CC1=C(C(=O)Nc2ccccc2)S(=O)(=O)CCO1 | inactive
ClC(Cl)c1ccccc1 | inactive
CCOC(=O)c1ccccc1N | inactive
O=C(O)C(Cl)Cl | inactive
Cc1c([N+](=O)[O-])cc2c(c1[N+](=O)[O-])C(C)(C)CC2(C)C | inactive
CC(O)C(F)(F)C(F)(F)F (stereo not given) | inactive
O=C(O)C(F)(F)OC(F)(F)C(F)(F)OC(F)(F)F | inactive

SMILES | outcome
OCC(F)(F)OC(F)(F)C(F)(F)OC(F)(F)C(F)(F)OC(F)(F)F | inactive
CC(Cl)CN(C)C (stereo not given) | inactive
CCCCOCCOP(=O)(OCCOCCCC)OCCOCCCC | inactive
O=NN1CCCC1 | inactive
O=S(=O)(F)C(F)(F)C(F)(F)C(F)(F)C(F)(F)C(F)(F)C(F)(F)C(F)(F)C(F)(F)F | inactive
CC(C)(C)N(NC(=O)c1ccc(Cl)cc1)C(=O)c1ccccc1 | inactive
OCC(F)(F)OC(F)(F)C(F)(F)OC(F)(F)C(F)(F)OC(F)(F)CO | inactive
O=S1(=O)OCC2C(CO1)C1(Cl)C(Cl)=C(Cl)C2(Cl)C1(Cl)Cl (stereo not given) | inactive
CCN(CC)c1ccccc1 | inactive
CCOP(=S)(S)OCC | inactive
O=c1[nH]c2ccccc2c(=O)o1 | inactive
CC(=O)c1ccc(-c2ccccc2)cc1 | inactive
CCCCc1ccccc1 | inactive
CC(C)Nc1ccc(Nc2ccccc2)cc1 | inactive
Nc1ccc([N+](=O)[O-])cc1Cl | inactive
O=[N+]([O-])c1cc(Cl)ccc1Cl | inactive
c1ccc2c(c1)sc1ccccc12 | inactive
Cc1ccc2c(c1N)C(=O)c1ccccc1C2=O | inactive
CC(O)C#N (stereo not given) | inactive
O=C(O)C1C(C(=O)O)C2(Cl)C(Cl)=C(Cl)C1(Cl)C2(Cl)Cl (stereo not given) | inactive
